Experiment [1] is described as follows: qHTS assay to identify small molecule antagonists of the glucocorticoid receptor (GR) signaling pathway - cell viability counter screen (AID 720693). Note: nearly all actives have a fitted effect of over 55% in size. Note: potency is the fitted concentration of half-maximal effect. For orientation: Quantitative high-throughput screening tests each substance at several concentrations.
Experiment [2] can be described thus: qHTS assay for identifying genotoxic compounds that show differential cytotoxicity against isogenic chicken DT40 cell lines with known DNA damage response pathways - wild type cell line (AID 743012). Note: nearly all actives have a fitted effect of over 60% in size. Note: potency is the fitted concentration of half-maximal effect. A digest of the protocol:
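Viability by ATP luminescence (CellTiter-Glo, 30 min RT) after 40 h compound treatment at 37 C/5% CO2, using 300 parental DNA repair-proficient DT40 cells per well.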

Experiment [3] in a line: qHTS assay for identifying genotoxic compounds that show differential cytotoxicity against isogenic chicken DT40 cell lines with known DNA damage response pathways - Rev3 mutant cell line (AID 743014). Note: nearly all actives have a fitted effect of over 55% in size. Note: potency is the fitted concentration of half-maximal effect.
A short description of experiment [4]: qHTS assay to identify small molecule antagonists of the androgen receptor (AR) signaling pathway - cell viability counter screen (AID 743033; note: nearly all actives have a fitted effect of over 45% in size; note: potency is the fitted concentration of half-maximal effect).
Experiment [5] can be described thus: qHTS assay to identify small molecule antagonists of the thyroid receptor (TR) signaling pathway - cell viability counter screen (AID 743064). Note: nearly all actives have a fitted effect of over 50% in size. Note: potency is the fitted concentration of half-maximal effect. A digest of the protocol: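 Counter screen for cytotoxicity: compound plus T3 (1 nM final) on GH3.TRE-Luc cells, 23.5 h at 37 °C, then fluorescence viability readout with CellTiter-Fluor.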
Experiment [6] is described as follows: qHTS assay for identifying genotoxic compounds that show differential cytotoxicity against isogenic chicken DT40 cell lines with known DNA damage response pathways - Rad54/Ku70 mutant cell line (AID 743015). Note: nearly all actives have a fitted effect of over 60% in size. Note: potency is the fitted concentration of half-maximal effect.
A short description of experiment [7]: qHTS assay to identify small molecule antagonists of the androgen receptor (AR) signaling pathway using the MDA cell line - cell viability counter screen (AID 743041; note: nearly all actives have a fitted effect of over 45% in size; note: potency is the fitted concentration of half-maximal effect). A digest of the protocol: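 Viability read by CellTiter-Fluor fluorescence in the same wells as the antagonist screen, added after 15.5 h of a 16 h, 37C exposure. Human breast carcinoma MDA-kb2 AR-luc cells, compounds co-dosed with agonist R1881.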

Experiment [8] concerns the target Androgen receptor (Homo sapiens) (UniProt P10275). Put plainly: qHTS assay to identify small molecule antagonists of the androgen receptor (AR) signaling pathway (AID 743035; active = well fitted inhibition curve with a large enough effect in the signal ratio in the repeat runs, not every such curve was filed as active; the % refers to the signal ratio). A digest of the protocol:
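Antagonist mode: AR-bla HEK293 cells co-treated with test compounds and agonist R1881 for 16 h at 37C, 5% CO2. Beta-lactamase activity read as FRET fluorescence after 2 h room-temperature substrate loading.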

Experiment [9] shares this target. Put plainly: qHTS assay to identify small molecule agonists of the androgen receptor (AR) signaling pathway (AID 743036; active = well fitted activation curve with a large enough effect in the signal ratio in the repeat runs, with a control signal flat, not every such curve was filed as active; the % refers to the signal ratio). A digest of the protocol:
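In this Tox21 qHTS, 2,000 HEK293 AR-bla cells per well were incubated with compounds for 16 h at 37C and 5% CO2. Fluorescence intensity was recorded 2 h after adding LiveBLAzer B/G FRET substrate at room temperature.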

The target is the same in experiment [10]. In words: qHTS assay to identify small molecule agonists of the androgen receptor (AR) signaling pathway using the MDA cell line (AID 743040; note: nearly all actives have a fitted effect of over 20% in size). A digest of the protocol: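 Luciferase agonist assay: 16 h compound exposure at 37C without CO2 in MDA-kb2 AR-luc cells, whose MMTV promoter responds to both AR and GR. Luminescence measured after 30 min room-temperature incubation with ONE-Glo.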

“And” between values parts separate entries of the source, which are not always exact repeats. Equal values may be shown once. Records with an inconclusive call do not appear. Where a structure was tested more than once in an assay, its records may differ in their call. The source made the active and inactive calls. Unless noted, calls come from the whole dose curve; as a rule, active = well fitted curve in the direction sought with a large enough effect in the repeat runs; inconclusive = weak or mixed curves; inactive = no such curve, though single readings can be large; an effect the other way counts as inactive or inconclusive.

Chain of Androgen receptor (Homo sapiens) (P10275 whole entry, looked up): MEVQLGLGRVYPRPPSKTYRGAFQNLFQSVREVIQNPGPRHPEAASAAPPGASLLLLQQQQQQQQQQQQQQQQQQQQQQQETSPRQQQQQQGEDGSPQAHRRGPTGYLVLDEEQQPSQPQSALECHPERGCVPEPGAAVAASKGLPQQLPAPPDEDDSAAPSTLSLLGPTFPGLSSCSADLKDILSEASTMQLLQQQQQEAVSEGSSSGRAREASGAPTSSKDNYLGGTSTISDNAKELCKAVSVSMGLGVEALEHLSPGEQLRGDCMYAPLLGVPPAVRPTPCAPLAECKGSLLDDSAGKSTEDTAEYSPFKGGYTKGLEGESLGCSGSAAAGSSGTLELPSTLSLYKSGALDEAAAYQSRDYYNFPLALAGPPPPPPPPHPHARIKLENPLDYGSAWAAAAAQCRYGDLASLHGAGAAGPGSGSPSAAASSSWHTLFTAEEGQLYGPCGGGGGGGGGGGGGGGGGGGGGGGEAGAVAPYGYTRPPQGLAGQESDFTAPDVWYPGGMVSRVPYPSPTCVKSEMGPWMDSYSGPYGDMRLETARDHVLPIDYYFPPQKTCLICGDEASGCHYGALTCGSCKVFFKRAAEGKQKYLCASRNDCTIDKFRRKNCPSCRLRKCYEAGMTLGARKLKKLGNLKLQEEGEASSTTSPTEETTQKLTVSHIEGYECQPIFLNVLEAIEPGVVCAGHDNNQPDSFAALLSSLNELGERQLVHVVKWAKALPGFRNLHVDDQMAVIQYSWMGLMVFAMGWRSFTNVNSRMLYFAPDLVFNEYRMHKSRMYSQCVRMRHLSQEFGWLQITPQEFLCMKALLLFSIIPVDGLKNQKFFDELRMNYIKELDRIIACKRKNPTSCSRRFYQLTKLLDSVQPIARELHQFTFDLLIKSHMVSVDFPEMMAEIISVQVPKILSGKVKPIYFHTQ

With `O=C1Nc2ccccc2C1(c1ccc(O)cc1)c1ccc(O)cc1`, the Potency entry in [1] and in experiment [4] was “inactive” in each case. Also, the Potency in experiment [2] was 68.6 µM (active); in [3], 61.1 µM (active); in experiment [5], 54.5 µM (active).
Turning to `CCn1cc(C(=O)O)c(=O)c2cc(F)c(N3CCNC(C)C3)c(F)c21` (stereo unspecified), the Potency result in experiment [1], in [3], in [6], in [4] and in [5] was “inactive” in each case. Further, in [2], the Potency was 26.6 µM (active).
In the case of `c1ccc2n[nH]nc2c1`, the Potency result in experiment [1], in experiment [2], in [6], in experiment [4] and in [5] was “inactive” in each case. In addition, the Potency entry in [3] was “inactive and 61.1 µM (active)”.
For `NC(Cc1ccc(Cl)cc1)C(=O)O` (stereo unspecified), the Potency result in experiment [1], in experiment [2], in experiment [6], in experiment [4] and in experiment [5] was “inactive” throughout.
For `CC(=O)O[C@]1(C(C)=O)CC[C@H]2[C@@H]3C[C@H](C)C4=CC(=O)CC[C@]4(C)[C@H]3CC[C@@]21C`, the Potency result in experiment [1], in experiment [7] and in experiment [5] was “inactive” in each case. The Potency in [2] is 5.31 µM (active); in experiment [3], 3.76 µM (active) and 4.85 µM (active); in experiment [6] it was 8.41 µM (active) and 21.7 µM (active).
Take `COc1ccc(CCN(C)CCCC(C#N)(c2ccc(OC)c(OC)c2)C(C)C)cc1OC` (stereo unspecified): the Potency result in [1] was “inactive”. Also, the Potency in [2] was 13.3 µM (active) and 54.4 µM (active); in experiment [3] it was 23.7 µM (active) and 27.3 µM (active); in experiment [6], 29.8 µM (active) and 61 µM (active); in [5], 23.7 µM (active) and 21.6 µM (active).
With `C=CC(=O)OCCCCCCCC`, the Potency entry in experiment [1], in experiment [2], in [3], in experiment [6], in experiment [4] and in experiment [5] was “inactive” in each case.
Turning to `NC12CC3CC(CC(C3)C1)C2`, the Potency result in experiment [1], in experiment [2], in experiment [6] and in experiment [4] was “inactive” throughout.
Turning to `CCn1c2ccccc2c2cc(N)ccc21`, the Potency entry in experiment [1], in experiment [4] and in experiment [5] was “inactive” in each case. Moreover, the Potency in experiment [2] was 61.1 µM (active); in experiment [3] it was 21.7 µM (active); in [6], 54.5 µM (active).
Turning to `CC(=O)C1=C(C)[C@@H]2C[C@@]3(C1)[C@H](C)CC[C@H]3C2(C)C`, the Potency entry in [1], in experiment [2], in experiment [3], in experiment [6] and in experiment [4] was “inactive” throughout. The Potency in experiment [5] was 63.9 µM (active) and inactive.
Regarding `CCN(CC)C(=O)Nc1ccc(OCC(O)CNC(C)(C)C)c(C(C)=O)c1` (stereo unspecified), the Potency result in experiment [1], in experiment [2], in experiment [3], in experiment [6], in experiment [8] and in [9] was “inactive” throughout. The Potency entry in experiment [7] and in experiment [5] was “inactive” in each case. The molecule was called inactive in [10].
`CCCN[C@H]1CCc2nc(N)sc2C1`: the Potency entry in experiment [1], in experiment [2], in experiment [3], in [6], in experiment [4] and in experiment [5] was “inactive” in each case.
On to `O=S(=O)(O)c1ccc2nc(-c3ccccc3)[nH]c2c1`, for which the Potency is 20.8 µM (active) in [1]; “inactive and 46.2 µM (active)” in experiment [2]; 58.2 µM (active) in experiment [6]. For the same molecule, the Potency entry in experiment [4], in experiment [7] and in experiment [5] was “inactive” in each case.
As to `Nc1cc(S(=O)(=O)O)cc2cc(S(=O)(=O)O)cc(O)c12`, the Potency entry in [1], in [2], in [4] and in experiment [5] was “inactive” throughout. Also, the Potency result was “inactive and 24.3 µM (active)” in [3]; “inactive and 61.1 µM (active)” in experiment [6].
As for `NCCCCCC(=O)O`, the Potency entry in experiment [1], in [2], in experiment [6], in experiment [4], in [7] and in [5] was “inactive” in each case.
On to `CCCNC(C)C(=O)Nc1ccccc1C` (stereo unspecified), for which the Potency entry in [1], in experiment [2], in experiment [6], in experiment [4], in experiment [7] and in [5] was “inactive” each time.
For the molecule `O=C(O)c1cccc(C(=O)O)c1`, the Potency entry in experiment [1], in experiment [4], in experiment [7] and in experiment [5] was “inactive” throughout.
Regarding `CC(C)CCOC(=O)c1ccc(N(C)C)cc1`, the Potency result in experiment [1], in experiment [4] and in experiment [5] was “inactive” in each case.
For `CCCCCC(=O)O[C@]1(C(C)=O)CC[C@H]2[C@@H]3CCC4=CC(=O)CC[C@]4(C)[C@H]3CC[C@@]21C`, the Potency was 3.76 µM (active) and 3.83 µM (active) in experiment [2]; 3.76 µM (active) and 2.15 µM (active) in experiment [3]; 7.5 µM (active) and 5.41 µM (active) in [6]; “inactive and 24.4 µM (active)” in [4]; 18.8 µM (active) in experiment [5]. Besides, in [7], the Potency entry is “inactive”.
Regarding `C1COC(NC(C2CC2)C2CC2)=N1`, the Potency result in experiment [1], in experiment [2] and in [7] was “inactive” in each case.
Take `OCCN1CCNCC1`: the Potency result in [1], in experiment [6], in experiment [4] and in experiment [5] was “inactive” in each case. For the same molecule, in [3], the Potency was 31.2 µM (active).
Take `O=C(Nc1ccccc1SSc1ccccc1NC(=O)c1ccccc1)c1ccccc1`: the Potency in [2] is 2.45 µM (active) and 1.37 µM (active); in experiment [3], 1.38 µM (active) and 1.72 µM (active); in [6], 2.45 µM (active) and 1.72 µM (active); in [4], 11 µM (active) and 19.5 µM (active); in experiment [5], 68.6 µM (active).
For the molecule `O=C(O)c1cn(-c2ccc(F)cc2)c2cc(N3CCNCC3)c(F)cc2c1=O`, the Potency result in experiment [1], in experiment [3], in experiment [4], in [7] and in [5] was “inactive” each time.
Take `Nc1ccc(O)cc1`: the Potency in experiment [1] is 15.1 µM (active) and 25.5 µM (active); in experiment [7], 29.8 µM (active) and 48.6 µM (active) and 56.6 µM (active); in experiment [5], 8.41 µM (active) and 17.2 µM (active) and 14.2 µM (active). Moreover, the Potency result in experiment [4] and in [9] was “inactive” in each case. For the same molecule, the result in [10] was inactive.
Take `N[C@@H]1CONC1=O`: the Potency result in [2], in experiment [3], in [6], in [4] and in experiment [7] was “inactive” throughout.
On to `COC(=O)/C=C/c1ccccc1`, for which the Potency entry in experiment [1], in [2], in experiment [4], in [7] and in experiment [5] was “inactive” throughout.

(Values after PubChem BioAssay (Tox21).)
